Assay results published in PubChem BioAssay (NCI).
This is part of a sample that, as a whole, favours compounds with a hit. Of some 79,000 tested, about 15% had one in any assay. The source made the active and inactive calls. Rule as the data show it: active = growth inhibition above about 70%; inactive = the rest.

Assays:
[1] = NCI Yeast Anticancer Drug Screen. Data for the rad50 strain (AID 155);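 also: 0% = growth of vehicle-only cultures of the same strain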; details: S. cerevisiae rad50 strain growth inhibition; at 50.0 µM; active compounds read high
Outline: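 Vehicle-treated cultures provide the reference for the growth inhibition reported for compound-exposed, repair-deficient yeast.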

[2] = NCI Yeast Anticancer Drug Screen. Data for the mec2-1 strain (AID 157); details: S. cerevisiae mec2-1 strain, at 50.0 µM, active compounds read high
Outline: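 Test agents were screened against the mec2-1 yeast strain, with defined DNA repair or cell cycle alteration. Growth was scored as inhibition against vehicle-only controls.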

[3] = NCI Yeast Anticancer Drug Screen. Data for the sgs1 mgt1 strain (AID 161);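 also: 0% = growth of cultures given vehicle only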; details: S. cerevisiae sgs1 mgt1 strain, at 50.0 µM, active compounds read high
Outline: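 Inhibition of yeast growth, normalised to vehicle-treated controls, is reported for a strain bearing genetic alterations in DNA damage repair.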

[4] = NCI Yeast Anticancer Drug Screen. Data for the cln2 rad14 strain (AID 165);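 also: 0% = growth equal to vehicle treated cultures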; details: S. cerevisiae cln2 rad14 strain, at 50.0 µM, active compounds read high
Outline: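 Growth of compound-exposed yeast (cln2 rad14 genotype) measured and expressed as inhibition relative to vehicle.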

[5] = NCI Yeast Anticancer Drug Screen. Data for the bub3 strain (AID 167); details: S. cerevisiae bub3 mutant strain, at 50.0 µM, active compounds read high
Outline: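 Mutant yeast screening strain plus compound; vehicle-treated cultures serve as the 0% inhibition reference.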

[6] = NCI Yeast Anticancer Drug Screen. Data for the mlh1 rad18 strain (AID 175); details: S. cerevisiae mlh1 rad18 strain growth inhibition; at 50.0 µM; active compounds read high
Outline: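 In this whole-cell yeast screen, a strain with altered DNA damage repair is challenged with compound, and its growth is measured against matched vehicle-treated controls.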

Measured: growth inhibition

O=C(NC(=O)c1c(F)cccc1F)Nc1ccc(C(O)(C(F)(F)F)C(F)(F)F)cc1
inactive: [1] -33.2% | [2] 14.5% | [3] 10.2% | [4] 24.1% | [5] 6% | [6] 3.55%

COC(=O)C1CCC(C)(C(=O)OC)C1(C)C (configuration not stated)
inactive: [1] 0% | [2] -15.2% | [3] -11.9% | [4] -1.3% | [5] -12.4% | [6] -3.75%

OC(c1cccc(Cl)c1)C(Cl)Cl (configuration not stated)
inactive: [1] -2.55% | [2] -9.45% | [3] -22% | [4] -4.15% | [5] -14.5% | [6] 1.95%

O=[N+]([O-])c1ccc(F)cc1
inactive: [1] -1.3% | [2] 5.25% | [3] 2.3% | [4] -17.4% | [5] 7.15% | [6] 4.75%

N#CCCNC(CC(=O)O)C(=O)O (configuration not stated)
inactive: [1] 10.7% | [2] 1.55% | [3] 14.4% | [4] -13.2% | [5] 0.5% | [6] -4.85%

O=C(NCN1CCOCC1)Nc1ccccc1
inactive: [1] 8% | [2] 0.6% | [3] -1.65% | [4] -24.2% | [5] -6.55% | [6] 2.05%

COc1cc(NC(C)CCCN)c2nccc(C)c2c1 (configuration not stated)
inactive: [1] 16.2% | [2] 12.2% | [3] -27.1% | [4] -8.15% | [5] -62.5% | [6] -36.9%

O=[N+]([O-])c1cc(C(F)(F)F)ccc1S(=O)(=O)c1ccccc1
inactive: [1] 40.4% | [2] 8.5% | [3] 8.7% | [4] 13.7% | [5] 14.1% | [6] 17.6%

C=C(C)C(O)C(O)C(=C)C (configuration not stated)
inactive: [1] -6.35% | [2] -17.8% | [3] -15.6% | [4] -1.7% | [5] 12.9% | [6] -4%

CC(C)(C)C(C)(C)CC(N)=O
inactive: [1] 7.25% | [2] -15.7% | [3] -4.3% | [4] -3.6% | [5] 10.9% | [6] -9.1%

O=[N+]([O-])c1cccc(N=Cc2ccccc2)c1
inactive: [1] 7.25% | [2] 12.9% | [3] -7.4% | [4] 8.15% | [5] 13.8% | [6] 6.05%

CCC1(C#N)N=C(c2ccccc2)c2ccccc2N1C(=O)Oc1ccccc1 (configuration not stated)
inactive: [1] 3.65% | [2] 2.65% | [3] -9.7% | [4] -15.7% | [5] 11.1% | [6] 19.6%

C=C(CBr)CCCOCc1ccccc1
inactive: [1] 10.8% | [2] -7.25% | [3] -7.15% | [4] 2.1% | [5] -5.35% | [6] -7.55%

Fc1ccc2nncc(/C=C/c3ccccc3F)c2c1
inactive: [1] 11.3% | [2] 7.6% | [3] 8.4% | [4] -4.85% | [5] 11% | [6] -3.5%

CC1=Nc2nc(=NCCCN(C)C)nc3cccc(n23)N1
inactive: [1] 7.6% | [2] -1.35% | [3] 7.65% | [4] 11.2% | [5] 6.4% | [6] 4%

CCCC1c2c(ccc3ccccc23)Oc2ccc3ccccc3c21
inactive: [1] -36.1% | [2] 2.4% | [3] -19.6% | [4] -2% | [5] -13.7% | [6] -1.35%

CCSC1C(N=[N+]=[N-])C(CO)OC1n1cnc2c(N)ncnc21 (configuration not stated)
inactive: [1] 1.3% | [2] -3.2% | [3] 9.3% | [4] 10.9% | [5] -2% | [6] 4.7%

Cc1cc(C)c(S(=O)(=O)O)cc1N
inactive: [1] -2.55% | [2] 2.1% | [3] 6.1% | [4] -42% | [5] -0.05% | [6] -26.1%

Nc1cccc(Br)n1
inactive: [1] 16.1% | [2] -4.9% | [3] 0.45% | [4] -51.7% | [5] 7.1% | [6] 4.9%

CC1CN(CCCOC(=O)Nc2cccc3ccccc23)CCN1Cc1ccccc1 (configuration not stated)
active: [1] 81.2% | [2] 94% | [3] 95.8% | [4] 97.7% | [5] 82% | [6] 95.8%

c1ccc(-c2cc(-c3ccncc3)cc(-c3ccncc3)n2)cc1
inactive: [1] 3.85% | [2] -21% | [3] 9.4% | [4] 18.6% | [5] -1.9% | [6] -85.2%

N=C1N=Nc2nc(C(C(=O)c3cccc([N+](=O)[O-])c3Cl)c3nc4n(c3O)C(=N)N=N4)c(O)n21 (configuration not stated)
inactive: [1] -2.65% | [2] 0.7% | [3] 13.8% | [4] -23.5% | [5] -0.15% | [6] 2.8%

CS(=O)(=O)OCCN(CCOS(C)(=O)=O)c1ccc(N=Nc2ccccc2C(=O)O)cc1
inactive: [1] 27.9% | [2] 21.9% | [3] 21.6% | [4] 24.8% | [5] 19.1% | [6] 32.4%

O=C1C=CC[C@H](/C=C/c2ccccc2)O1
inactive: [1] 21.6% | [2] 31.8% | [3] 28.6% | [4] 24.4% | [5] 33.5% | [6] 48.9%

CCOP(=O)(OCC)/C(C#N)=C/c1c(C)[nH]c2ccccc12
inactive: [1] 0.5% | [2] -10.8% | [3] 18.6% | [4] 13.4% | [5] -7.45% | [6] 25.7%

CCN(CC)Cc1c(C)cccc1O
inactive: [1] -4.65% | [2] -4.35% | [3] -27.8% | [4] -49.5% | [5] -0.45% | [6] -16.4%

CCCC(=O)Oc1ccc2ccccc2c1
inactive: [1] 7.65% | [2] 23.5% | [3] 1.8% | [4] 14.7% | [5] -1.5% | [6] -33.5%

CC(=O)OCCCC(C)Nc1ccnc2cc(Cl)ccc12 (configuration not stated)
inactive: [1] -8.15% | [2] -8.95% | [3] -2.35% | [4] 19.9% | [5] -7.9% | [6] 11.3%

COC1=NO[C@@H]2C=CO[C@H]12
inactive: [1] -8.2% | [2] -13.2% | [3] -5.05% | [4] -18.4% | [5] 8.35% | [6] 9.95%

F[B-](F)(F)[NH2+]c1ccc(-c2ccc([NH2+][B-](F)(F)F)c(Cl)c2)cc1Cl
inactive: [1] 35.1% | [2] 8.15% | [3] 42.3% | [4] 38% | [5] 19.9% | [6] 10.7%

CCCCC(O)(c1ccccc1)c1ccccc1CN(C)C (configuration not stated)
inactive: [1] 1.7% | [2] -3% | [3] -0.65% | [4] 6.15% | [5] -2.05% | [6] -4.8%

COC1OC(CO)C(O)C(NC(=O)[C@H](Cc2ccc(O)cc2)NC(=O)OCc2ccccc2)C1O (some centres not stated)
inactive: [1] 8.6% | [2] -3.75% | [3] 3.2% | [4] -6.05% | [5] -0.5% | [6] 7.1%

COC1C(OC(N)=O)C(O)C(Oc2ccc3c(O)c(NC(=O)c4ccc(O)c(CC=C(C)C)c4)c(=O)oc3c2C)OC1(C)C (configuration not stated)
inactive: [1] 7.2% | [2] -23.4% | [3] 1.7% | [4] -6.1% | [5] 9.1% | [6] 26.4%

CC(Cl)C(=O)N(C)c1ccccc1 (configuration not stated)
inactive: [1] 3.6% | [2] -14.8% | [3] -2.9% | [4] -16% | [5] -14.8% | [6] -14.1%

Cc1[nH]n(C(N)=S)c(=O)c1N=Nc1c(Cl)cccc1Cl
inactive: [1] 55.4% | [2] 14.9% | [3] 63.2% | [4] -37.4% | [5] 11.9% | [6] 51%

CCC(C(=O)O)C1=CCCc2c(C)ccc(C)c21 (configuration not stated)
inactive: [1] 23.6% | [2] 13.2% | [3] 21.6% | [4] 25.3% | [5] 11.7% | [6] 23.2%

O=C(O)c1cc(Nc2nc(Cl)nc(Cl)n2)ccc1-c1c2ccc(=O)cc-2oc2cc(O)ccc12
inactive: [1] 37.2% | [2] 21.3% | [3] 22.7% | [4] 10% | [5] -1.15% | [6] 49.5%

CC(=O)NCc1cc([N+](=O)[O-])ccc1O
inactive: [1] 11.6% | [2] 2.55% | [3] -0.8% | [4] -6.2% | [5] -3.55% | [6] 5.05%

O=C(Nc1ccc(Cl)cc1)OCc1ccco1
inactive: [1] 2.2% | [2] 24.1% | [3] 24.4% | [4] -12.4% | [5] 17.8% | [6] 16.8%

COCCCNC1=C(C#N)C(=O)NC(c2cccs2)S1 (configuration not stated)
inactive: [1] 2% | [2] 0.15% | [3] 3.45% | [4] 1.25% | [5] 5.3% | [6] -34.8%

CN(C=O)c1ccccc1
inactive: [1] 3.6% | [2] 1.8% | [3] 6.15% | [4] 11.7% | [5] 2.05% | [6] 3.05%

O=c1c(Br)c(-c2ccccc2Br)[nH]c2ccccc12
inactive: [1] -1.25% | [2] 13.7% | [3] 11.3% | [4] 0.4% | [5] -3.45% | [6] -13.9%
